Results reported in the supplement of paper PMC9492666.
Counter-ions that a name gives are not always drawn.

Test system: MDA-MB-231
Experiment: relative cell viability, compound alone, vs DMSO (fraction of DMSO control); higher = less growth inhibition
Settings: 72 h
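Further: viability read out with the CCK-8 kit in 96-well plates, screening a set of 303 compounds acting on lipid metabolism targets.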

Compound	relative cell viability
O=C(O)CN(CC(=O)O)c1ccccc1OCCOc1ccccc1N(CC(=O)O)CC(=O)O	0.899
COc1cc(O)c2c(c1)O[C@H](c1ccc(O)cc1)CC2=O [Sakuranetin]	0.941
CC(C)(O)c1ccccc1CC[C@@H](SCC1(CC(=O)O)CC1)c1cccc(/C=C/c2ccc3ccc(Cl)cc3n2)c1 [Montelukast]	0.857
CC(C)c1nc(N(C)S(C)(=O)=O)nc(-c2ccc(F)cc2)c1/C=C/[C@@H](O)C[C@@H](O)CC(=O)O [Rosuvastatin]	0.871
Cc1cc(N2C[C@@H](C)N[C@@H](C)C2)ncc1-c1ccc(-c2nc3c(ccn3C)c(=O)[nH]2)cc1	1.05
COc1ccc(-c2coc3cc(O)cc(O)c3c2=O)cc1 [Biochanin A]	0.729
CC(C)n1c(/C=C/C(O)CC(O)CC(=O)O)c(-c2ccc(F)cc2)c2ccccc21 (stereo not drawn) [Fluvastatin sodium salt]	0.863
CC(C)(Oc1ccc(CCNC(=O)c2ccc(Cl)cc2)cc1)C(=O)O [Bezafibrate]	0.823
O=C(O)C(O)Cc1ccc(O)c(O)c1 (stereo not drawn) [Sodium Danshensu]	0.818
O=C(Nc1ccncc1)c1cc([N+](=O)[O-])ccc1Cl	0.831
CC(C)(C)c1ccc(-c2nc3ccccc3[nH]2)cc1	0.612
CC(C)(C)N1C(=O)C(Nc2ccc(N3CCCCC3)cc2)=C(c2ccccc2)S1(=O)=O	0.947
O=C(NNc1ccccc1)c1ccncc1 [PluriSln 1]	0.814
